# Active and inactive are the calls of the source. The calls were made as follows: active = hit-call score of the fitted dose curve at least 0.9, where 1 is the maximum; inactive = score below 0.9.
# Assays:
# [1] = read-out: Transforming growth factor beta 1 (TGFb1), TGFB1 (gene 7040); assay: BSK_KF3CT_TGFb1: BioMAP Diversity Plus: KF3CT Assay for Transforming growth factor beta 1 (TGFb1) Biomarker Activity (AID 2283072); conditions: primary human keratinocytes with fibroblasts; actives raise or lower the signal
# In short: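 KF3CT co-culture (keratinocytes + fibroblasts), 24 h exposure → TGF-b1 ELISA → bidirectional fit, DMSO = baseline. Parallel SRB total-protein staining (0.1% SRB, 10% TCA fixation, 560 nm) for cytotoxicity.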
# [2] = read-out: C-C motif chemokine 2 (Homo sapiens) (UniProt P13500); assay: BSK_KF3CT_MCP1: BioMAP Diversity Plus: KF3CT Assay for Monocyte Chemoattractant Protein 1 (MCP1/CCL2) Biomarker Activity (AID 2283073); conditions: primary human keratinocytes with fibroblasts; actives raise or lower the signal
# In short: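 ELISA read-out of MCP-1, 24 h post-dose, in primary human skin keratinocytes co-cultured with fibroblasts. Parallel SRB staining monitors cytotoxicity; changes fitted both directions relative to DMSO.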
# [3] = read-out: Matrix Metallopeptidase 9 (MMP9), MMP9 (gene 4318); assay: BSK_KF3CT_MMP9: BioMAP Diversity Plus: KF3CT Assay for Matrix Metallopeptidase 9 (MMP9) Biomarker Activity (AID 2283074); conditions: primary human keratinocytes with fibroblasts; actives raise or lower the signal;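 as to AC50: MMP9 protein level quantified by ELISA in the co-culture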
# In short: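 Values come from bidirectional fitting relative to DMSO of MMP-9 levels, which were measured by ELISA. Measurements were taken 24 h after chemical dosing of a keratinocyte and foreskin fibroblast co-culture.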
# [4] = read-out: urokinase plasminogen activator (uPA), PLAU (gene 5328); assay: BSK_KF3CT_uPA: BioMAP Diversity Plus: KF3CT Assay for urokinase plasminogen activator (uPA) Biomarker Activity (AID 2283075); conditions: primary human keratinocytes with fibroblasts; actives raise or lower the signal
# In short: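 Values derive from bidirectional fitting against DMSO controls. Keratinocyte/foreskin fibroblast co-cultures received chemical; 24 h later uPA was detected by ELISA, with SRB total-protein staining in parallel wells for overt cytotoxicity.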
# CD40, CD40 (gene 958) [5] = assay: BSK_LPS_CD40: BioMAP Diversity Plus: LPS Assay for CD40 Biomarker Activity (AID 2283076); conditions: primary human HUVEC with PBMC; actives raise or lower the signal
# In short: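 In the LPS system of human endothelial cells with peripheral blood mononuclear cells, CD40 levels were read by ELISA 24 h post-treatment. Signal changes in either direction were fitted against the DMSO baseline, with parallel SRB protein staining.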
# [6] = read-out: E-selectin (Homo sapiens) (UniProt P16581); assay: BSK_LPS_Eselectin: BioMAP Diversity Plus: LPS Assay for Eselectin Biomarker Activity (AID 2283077); conditions: primary human HUVEC with PBMC; actives raise or lower the signal
# In short: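 E-selectin ELISA on LPS-stimulated endothelial cell/PBMC co-cultures, read 24 h post-treatment; gains and losses fitted against DMSO. Parallel SRB staining (0.1% SRB after 10% TCA fixation, 560 nm) flags overt cytotoxicity.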
# [7] = read-out: Interleukin-8 (IL8), CXCL8 (gene 3576); assay: BSK_LPS_IL8: BioMAP Diversity Plus: LPS Assay for Interleukin-8 (IL8) Biomarker Activity (AID 2283078); conditions: primary human HUVEC with PBMC; actives raise or lower the signal
# In short: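 ELISA read-out of IL-8 after 24 h chemical treatment of LPS-activated endothelial/PBMC human primary co-cultures. Changes either up or down relative to DMSO; overt cytotoxicity checked by sulforhodamine B staining in parallel wells.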
# [8] = BSK_LPS_SRB: Viability Assessment in the BioMAP Diversity Plus: LPS Assay (AID 2283079); conditions: primary human HUVEC with PBMC;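 also: total protein by sulforhodamine B absorbance as a cytotoxicity measure; measured one day after compound addition; fitted in both directions against DMSO so loss or gain of signal counts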
# In short: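 SRB viability endpoint: cells fixed with 10% TCA, stained with 0.1% SRB, read at 560 nm, 24 h post-dose. HUVEC/PBMC co-culture; signal change in either direction scored relative to DMSO.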
# [9] = read-out: Interleukin-1 alpha (IL1a), IL1A (gene 3552); assay: BSK_LPS_IL1a: BioMAP Diversity Plus: LPS Assay for Interleukin-1 alpha (IL1a) Biomarker Activity (AID 2283080); conditions: primary human HUVEC with PBMC; actives raise or lower the signal
# In short: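 Readout is IL-1a level by ELISA, 24 h post-dose, fitted as gain or loss relative to DMSO. System: LPS-activated human primary co-culture of vascular endothelium and peripheral blood mononuclear cells, with parallel SRB total-protein cytotoxicity.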
# [10] = read-out: Monocyte Chemoattractant Protein-1 (MCP1), CCL2 (gene 6347); assay: BSK_LPS_MCP1: BioMAP Diversity Plus: LPS Assay for Monocyte Chemoattractant Protein-1 (MCP1) Biomarker Activity (AID 2283081); conditions: primary human HUVEC with PBMC; actives raise or lower the signal;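 as to AC50: secreted MCP-1 protein quantified by ELISA in culture supernatant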
# In short: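 Secreted MCP-1 read by ELISA at 24 h post-dosing in an LPS-activated co-culture of endothelial cells with peripheral blood mononuclear cells. Fits run in both directions, DMSO as baseline; parallel SRB staining tracks overt cytotoxicity.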
# [11] = BSK_LPS_PGE2: BioMAP Diversity Plus: LPS Assay for Prostaglandin E2 (PGE2) Biomarker Activity (AID 2283082); conditions: primary human HUVEC with PBMC; actives raise or lower the signal;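 as to AC50: secreted prostaglandin E2 measured by ELISA in LPS-stimulated co-culture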
# In short: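 Compounds were added to the LPS co-culture of endothelium and PBMC, and PGE2 was measured by ELISA after 24 h. Responses in either direction were fitted with DMSO as baseline.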
# [12] = read-out: Macrophage colony-stimulating factor (MCSF), CSF1 (gene 1435); assay: BSK_LPS_MCSF: BioMAP Diversity Plus: LPS Assay for Macrophage colony-stimulating factor (MCSF) Biomarker Activity (AID 2283083); conditions: primary human HUVEC with PBMC; actives raise or lower the signal
# In short: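 Bidirectional fitting against DMSO was applied to M-CSF levels read by ELISA at 24 h post-dose. The system pairs human umbilical vein endothelium with peripheral blood mononuclear cells; parallel SRB staining tracked cytotoxicity.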
# [13] = read-out: Tissue Factor, F3 (gene 2152); assay: BSK_LPS_TissueFactor: BioMAP Diversity Plus: LPS Assay for Tissue Factor Biomarker Activity (AID 2283084); conditions: primary human HUVEC with PBMC; actives raise or lower the signal
# In short: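 Compound was added to an endothelial cell/PBMC co-culture, and after 24 h tissue factor (CD142) was read by ELISA. Gain or loss of signal was fitted against a DMSO baseline, and parallel SRB staining (560 nm) tracked overt cytotoxicity.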
# [14] = read-out: Tumor necrosis factor (Homo sapiens) (UniProt P01375); assay: BSK_LPS_TNFa: BioMAP Diversity Plus: LPS Assay for Tumour Necrosis Factor alpha (TNFa) Biomarker Activity (AID 2283085); conditions: primary human HUVEC with PBMC; actives raise or lower the signal
# In short: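 Cells (umbilical vein endothelium plus peripheral blood mononuclear cells) were dosed with chemical, incubated 24 h, then TNFa was quantified by ELISA; values derive from bidirectional fitting with DMSO as baseline.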
# [15] = read-out: Vascular cell adhesion molecule 1 (VCAM1), VCAM1 (gene 7412); assay: BSK_LPS_VCAM1: BioMAP Diversity Plus: LPS Assay for Vascular cell adhesion molecule 1 (VCAM1) Biomarker Activity (AID 2283086); conditions: primary human HUVEC with PBMC; actives raise or lower the signal
# In short: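 Cells are dosed in an LPS-stimulated endothelial/mononuclear co-culture and, after 24 h, VCAM-1 is quantified by ELISA. Activity in either direction is fitted relative to the DMSO negative control.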
# CD38, CD38 (gene 952) = assay: BSK_SAg_CD38: BioMAP Diversity Plus: SAg Assay for CD38 Biomarker Activity (AID 2283087); conditions: primary human HUVEC with PBMC; actives raise or lower the signal
# In short: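 CD38 quantified by ELISA (fluorescence) in a superantigen-activated endothelial cell–PBMC co-culture at 24 h post-dose. Activity fitted in both directions relative to DMSO; parallel SRB and Alamar Blue cytotoxicity read-outs.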
# CD40, CD40 (gene 958) [16] = assay: BSK_SAg_CD40: BioMAP Diversity Plus: SAg Assay for CD40 Biomarker Activity (AID 2283088); conditions: primary human HUVEC with PBMC; actives raise or lower the signal
# In short: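 CD40 is measured by fluorescence ELISA in an endothelial/PBMC primary human co-culture at 24 h post-dose. Fitting is bidirectional, DMSO baseline. Parallel SRB staining (560 nm) flags cytotoxicity.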
# CD69, CD69 (gene 969) = assay: BSK_SAg_CD69: BioMAP Diversity Plus: SAg Assay for CD69 Biomarker Activity (AID 2283089); conditions: primary human HUVEC with PBMC; actives raise or lower the signal;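 as to AC50: cell surface CD69 protein quantified by ELISA with fluorescence detection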
# In short: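 ELISA, fluorescence read-out: CD69 on human umbilical vein endothelial cell + PBMC co-culture, 24 h post-dosing. Gain or loss of signal fitted bidirectionally against DMSO baseline.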
# [17] = read-out: Monocyte Chemoattractant Protein-1 (MCP1), CCL2 (gene 6347); assay: BSK_SAg_MCP1: BioMAP Diversity Plus: SAg Assay for Monocyte Chemoattractant Protein-1 (MCP1) Biomarker Activity (AID 2283090); conditions: primary human HUVEC with PBMC; actives raise or lower the signal
# In short: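 Values derive from bidirectional fitting of ELISA-measured MCP1 against DMSO controls. Readings were taken 24 h after dosing human vascular endothelial cells co-cultured with peripheral blood mononuclear cells under superantigen stimulation.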
# [18] = read-out: E-selectin (Homo sapiens) (UniProt P16581); assay: BSK_SAg_Eselectin: BioMAP Diversity Plus: SAg Assay for Eselectin Biomarker Activity (AID 2283091); conditions: primary human HUVEC with PBMC; actives raise or lower the signal
# In short: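 Cell-surface E-selectin is read by ELISA at 24 h in the SAg co-culture of HUVEC and PBMC. Curves are fitted in both directions relative to DMSO. Parallel SRB total-protein staining tracks overt toxicity.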
# Sequence of Tumor necrosis factor (Homo sapiens) (P01375 whole entry, looked up): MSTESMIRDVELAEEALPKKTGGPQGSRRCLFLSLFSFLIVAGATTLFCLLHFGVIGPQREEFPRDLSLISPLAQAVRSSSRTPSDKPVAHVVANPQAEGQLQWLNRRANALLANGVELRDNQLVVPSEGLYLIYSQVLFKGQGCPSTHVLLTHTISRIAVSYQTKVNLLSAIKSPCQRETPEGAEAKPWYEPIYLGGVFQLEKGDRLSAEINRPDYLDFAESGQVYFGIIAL
# Sequence of E-selectin (Homo sapiens) (P16581 whole entry, looked up): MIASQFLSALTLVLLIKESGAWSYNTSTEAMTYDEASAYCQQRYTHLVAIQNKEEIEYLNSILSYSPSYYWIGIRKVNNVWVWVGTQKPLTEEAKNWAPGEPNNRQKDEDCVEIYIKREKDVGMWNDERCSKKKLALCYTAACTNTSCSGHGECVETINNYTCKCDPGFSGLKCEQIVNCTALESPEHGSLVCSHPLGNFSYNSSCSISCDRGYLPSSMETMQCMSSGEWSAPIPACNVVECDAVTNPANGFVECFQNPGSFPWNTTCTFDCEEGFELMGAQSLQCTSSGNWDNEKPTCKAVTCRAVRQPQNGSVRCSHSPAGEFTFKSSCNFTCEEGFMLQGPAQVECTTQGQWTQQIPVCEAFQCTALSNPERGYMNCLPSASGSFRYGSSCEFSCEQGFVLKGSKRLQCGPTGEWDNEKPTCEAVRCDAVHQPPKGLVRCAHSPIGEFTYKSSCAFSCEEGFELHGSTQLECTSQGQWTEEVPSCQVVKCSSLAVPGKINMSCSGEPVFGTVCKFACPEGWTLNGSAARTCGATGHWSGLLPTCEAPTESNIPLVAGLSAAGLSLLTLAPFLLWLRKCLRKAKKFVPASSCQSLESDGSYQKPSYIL
smiles,measurement,setting,value
CC(C)(C)[C@@H](O)[C@@H](Cc1ccc(Cl)cc1)n1cncn1,outcome,[1],inactive
same,outcome,[2],inactive
same,outcome,[3],inactive
same,outcome,[4],inactive
same,outcome,"CD40, CD40 (gene 958) [5]",inactive
same,outcome,[6],inactive
same,outcome,[7],inactive
same,outcome,[8],inactive
same,AC50,[9],3.97 µM (active)
same,outcome,[10],inactive
same,outcome,[11],inactive
same,outcome,[12],inactive
same,outcome,[13],inactive
same,outcome,[14],inactive
same,outcome,[15],inactive
same,outcome,"CD38, CD38 (gene 952)",inactive
same,outcome,"CD40, CD40 (gene 958) [16]",inactive
same,outcome,"CD69, CD69 (gene 969)",inactive
same,outcome,[17],inactive
same,AC50,[18],8.51 µM (active)
CCCCOC(=O)[C@@H](C)Oc1ccc(Oc2ccc(C(F)(F)F)cn2)cc1,outcome,[1],inactive
same,outcome,[2],inactive
same,outcome,[3],inactive
same,outcome,[4],inactive
same,outcome,"CD40, CD40 (gene 958) [5]",inactive
same,outcome,[6],inactive
same,outcome,[7],inactive
same,outcome,[8],inactive
same,outcome,[10],inactive
same,outcome,[11],inactive
same,outcome,[12],inactive
same,outcome,[13],inactive
same,outcome,[14],inactive
same,outcome,[15],inactive
same,outcome,"CD38, CD38 (gene 952)",inactive
same,outcome,"CD40, CD40 (gene 958) [16]",inactive
same,outcome,"CD69, CD69 (gene 969)",inactive
same,outcome,[17],inactive
same,outcome,[18],inactive
CCOC(=O)NCCOc1ccc(Oc2ccccc2)cc1,outcome,[1],inactive
same,AC50,[2],4.43 µM (active)
same,AC50,[3],30.3 µM (active)
same,outcome,[4],inactive
same,AC50,"CD40, CD40 (gene 958) [5]",8.9 µM (active)
same,outcome,[6],inactive
same,outcome,[7],inactive
same,AC50,[8],14.2 µM (active)
same,AC50,[10],14.4 µM (active)
same,outcome,[11],inactive
same,AC50,[12],14.7 µM (active)
same,outcome,[13],inactive
same,outcome,[14],inactive
same,outcome,[15],inactive
same,AC50,"CD38, CD38 (gene 952)",29.1 µM (active)
same,AC50,"CD40, CD40 (gene 958) [16]",14.5 µM (active)
same,AC50,"CD69, CD69 (gene 969)",25.3 µM (active)
same,AC50,[17],26.9 µM (active)
same,AC50,[18],31.8 µM (active)
O=C(O)C1(C(=O)Nc2ccc(Cl)cc2Cl)CC1,outcome,[1],inactive
same,outcome,[2],inactive
same,outcome,[3],inactive
same,outcome,[4],inactive
same,outcome,"CD40, CD40 (gene 958) [5]",inactive
same,outcome,[6],inactive
same,outcome,[7],inactive
same,outcome,[8],inactive
same,outcome,[10],inactive
same,AC50,[11],7.72 µM (active)
same,outcome,[12],inactive
same,outcome,[13],inactive
same,outcome,[14],inactive
same,outcome,[15],inactive
same,AC50,"CD38, CD38 (gene 952)",5.3 µM (active)
same,outcome,"CD40, CD40 (gene 958) [16]",inactive
same,AC50,"CD69, CD69 (gene 969)",9.21 µM (active)
same,outcome,[17],inactive
same,outcome,[18],inactive
C#C[C@]1(O)CC[C@H]2[C@@H]3CCC4=CC(=O)CC[C@@H]4[C@H]3CC[C@@]21CC,outcome,[1],inactive
same,outcome,[2],inactive
same,outcome,[3],inactive
same,outcome,[4],inactive
same,outcome,"CD40, CD40 (gene 958) [5]",inactive
same,outcome,[6],inactive
same,outcome,[7],inactive
same,outcome,[9],inactive
same,outcome,[10],inactive
same,AC50,[11],2.43 µM (active)
same,AC50,[12],14.5 µM (active)
same,outcome,[13],inactive
same,outcome,[14],inactive
same,outcome,[15],inactive
same,outcome,"CD38, CD38 (gene 952)",inactive
same,outcome,"CD40, CD40 (gene 958) [16]",inactive
same,outcome,"CD69, CD69 (gene 969)",inactive
same,outcome,[17],inactive
same,outcome,[18],inactive
CCN(CC)C(=O)c1cccc(C)c1,outcome,[1],inactive
same,outcome,[2],inactive
same,outcome,[3],inactive
same,outcome,[4],inactive
same,outcome,"CD40, CD40 (gene 958) [5]",inactive
same,outcome,[6],inactive
same,outcome,[7],inactive
same,outcome,[9],inactive
same,outcome,[10],inactive
same,outcome,[11],inactive
same,outcome,[12],inactive
same,outcome,[13],inactive
same,outcome,[14],inactive
same,outcome,[15],inactive
same,outcome,"CD38, CD38 (gene 952)",inactive
same,outcome,"CD40, CD40 (gene 958) [16]",inactive
same,outcome,"CD69, CD69 (gene 969)",inactive
same,outcome,[17],inactive
same,outcome,[18],inactive

# Source: PubChem BioAssay (EPA / NIEHS)
